According to PubChem BioAssay AID1159580 (chemical genetic matrix, 2015):
Where “and” joins values, the source holds several entries; their conditions need not be identical. Equal values may be shown once. In all, about 5,500 compounds went through this assay and about 2,000 (36%) were called active. Another 18% or so got no clear call; they are omitted. Cut-off read from the data, not from the text of the source: active = normalized growth mostly below about 0.91 (no sharp cut-off); inconclusive = no clear call, values can overlap the other calls; inactive = mostly above about 0.92. Some of the results follow.

Assay: chemical genetic growth profiling, strain panel (AID 1159580);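 note: tested at 20 µM; growth read once vehicle control cultures reached saturation at 30 °C; 1 = growth at the plate median or of vehicle wells; lower values mean less growth of the strain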
Conditions: S. cerevisiae deletion strains, growth OD

Measured: normalized growth

CCOC(=O)[C@H](CCc1ccccc1)N[C@@H](C)C(=O)N1[C@H](C(=O)O)C[C@@H]2CCC[C@@H]21
inactive: locus YAL013W, strain DEP1, hits give low values 1.01 | locus YAL021C, strain ccr4, hits give low values 1.01 | locus YAL026C, strain drs2, hits give low values 0.985 | locus YAL030W, strain snc1, hits give low values 0.995 | locus YBL061C, strain skt5, hits give low values 0.984 | locus YBR009C, strain hhf1, hits give low values 0.995 | locus YBR021W, strain FUR4, hits give low values 1 | locus YBR023C, strain chs3, hits give low values 0.983 | locus YBR171W, strain sec66, hits give low values 0.971 | locus YBR229C, strain ROT2, hits give low values 1.01 | locus YBR231C, strain swc5, hits give low values 0.982 | locus YBR279W, strain paf1, hits give low values 0.979 | locus YCL011C, strain gbp2, hits give low values 0.981 | locus YCL016C, strain dcc1, hits give low values 0.985 | locus YCL029C, strain bik1, hits give low values 1.01 | locus YCL061C, strain MRC1, hits give low values 0.982 | locus YCL069W, strain vba3, hits give low values 0.977 | locus YCR088W, strain abp1, hits give low values 0.978 | locus YDL005C, strain med2, hits give low values 0.981 | locus YDL035C, strain GPR1, hits give low values 1.01 | locus YDL040C, strain nat1, hits give low values 0.981 | locus YDL074C, strain BRE1, hits give low values 1.02 | locus YDL101C, strain DUN1, hits give low values 1.01 | locus YDL134C, strain PPH21, hits give low values 1.01 | locus YDL185W, strain tfp1, hits give low values 0.998 | locus YDL192W, strain arf1, hits give low values 1.02 | locus YDR001C, strain nth1, hits give low values 0.978 | locus YDR069C, strain doa4, hits give low values 1.01 | locus YDR101C, strain arx1, hits give low values 1.01 | locus YDR137W, strain rgp1, hits give low values 0.946 | locus YDR150W, strain NUM1, hits give low values 1.01 | locus YDR159W, strain sac3, hits give low values 0.987 | locus YDR162C, strain NBP2, hits give low values 1.03 | locus YDR195W, strain ref2 0.97 | locus YDR297W, strain sur2, hits give low values 0.981 | locus YDR318W, strain mcm21, hits give low values 1.02 | locus YDR334W, strain swr1, hits give low values 0.978 | locus YDR335W, strain msn5, hits give low values 0.985 | locus YDR388W, hits give low values 1.01 | locus YDR392W, strain spt3, hits give low values 0.974 | locus YDR502C, strain sam2, hits give low values 1.01 | locus YEL003W, strain gim4, hits give low values 0.981 | locus YEL037C, strain rad23, hits give low values 0.982 | locus YEL061C, strain CIN8 (second series), hits give low values 0.98 | locus YEL061C, strain CIN8, hits give low values 1.01 | locus YER015W, strain faa2, hits give low values 0.989 | locus YER016W, strain bim1, hits give low values 0.993 | locus YER110C, hits give low values 1.01 | locus YER111C, strain swi4, hits give low values 0.976 | locus YER155C, strain BEM2 (second series), hits give low values 0.972 | locus YER155C, strain BEM2, hits give low values 1 | locus YER167W, strain BCK2, hits give low values 1.01 | locus YFR010W, strain ubp6, hits give low values 0.989 | locus YGL078C, strain dbp3, hits give low values 1.01 | locus YGL086W, strain mad1, hits give low values 1.02 | locus YGL167C, strain pmr1, hits give low values 0.979 | locus YGL173C, strain kem1, hits give low values 0.969 | locus YGL227W, strain vid30, hits give low values 0.979 | locus YGL240W, strain doc1, hits give low values 1 | locus YGL248W, strain PDE1, hits give low values 1.01 | locus YGL253W, strain hxk2, hits give low values 0.996 | locus YGR078C, strain PAC10, hits give low values 1.01 | locus YGR135W, strain pre9, hits give low values 1.02 | locus YGR229C, strain SMI1, hits give low values 1.01 | locus YGR252W, strain gcn5, hits give low values 1.03 | locus YHR013C, strain ard1, hits give low values 0.956 | locus YHR027C, strain rpn1, hits give low values 0.979 | locus YHR030C, strain SLT2, hits give low values 1 and 1.01 | locus YHR079C, strain IRE1 (second series), hits give low values 1.01 | locus YHR079C, strain IRE1, hits give low values 1 | locus YHR094C, strain hxt1, hits give low values 1.02 | locus YHR129C, strain ARP1, hits give low values 1.01 | locus YHR142W, strain chs7, hits give low values 0.971 | locus YHR200W, strain rpn10, hits give low values 1.02 | locus YIL066C, strain RNR3, hits give low values 1.01 | locus YIL073C, strain SPO22, hits give low values 1.07 | locus YIL125W, strain kgd1, hits give low values 1.03 | locus YIR030C, strain dcg1, hits give low values 1.02 | locus YJL092W, strain hpr5, hits give low values 0.981 | locus YJL095W, strain BCK1 (second series), hits give low values 0.985 | locus YJL095W, strain BCK1, hits give low values 1 and 0.991 | locus YJL115W, strain asf1, hits give low values 0.986 | locus YJL129C, strain trk1, hits give low values 0.987 | locus YJL134W, strain LCB3, hits give low values 1.01 | locus YJL154C, strain vps35, hits give low values 0.978 | locus YJL164C, strain tpk1, hits give low values 0.995 | locus YJL166W, strain qcr8, hits give low values 0.99 | locus YJL168C, strain set2, hits give low values 1.02 | locus YJL187C, strain SWE1 (second series), hits give low values 1.01 | locus YJL187C, strain SWE1, hits give low values 0.985 | locus YJR043C, strain POL32, hits give low values 1.01 | locus YJR066W, strain TOR1, hits give low values 0.955
